{
  "source": "PubChem BioAssay AID651871",
  "about": "(Sanford-Burnham Center for Chemical Genomics, 2012)",
  "system": "HL-1",
  "experiment": "cardiomyocyte survival under oxidative or metabolic stress – cell-based, panel, H9c2 and HL-1, ATP luminescence, set 2, SAR follow-up (AID 651871);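 also: cells exposed to stressor for 2 h before ATP readout; reference of the scale not given here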",
  "details": "H9c2/HL-1 cardiomyocytes, 2-deoxyglucose stress, with 2-deoxyglucose, run 5, at 19.8 µM (top of the series)",
  "data": [
    {"molecule": "COc1ccc2c(c1OC)C(=O)N1c3ccccc3C(=O)N(Cc3cccc(Cl)c3Cl)C21", "note": "(stereo unspecified)", "values": [
      {"measurement": "activity (protection/inhibition)", "result": 51.6, "unit": "%"}
    ]}
  ]
}
